# Data taken from PubChem BioAssay AID504834 (National Center for Advancing Translational Sciences (NCATS), 2011).
# Among all 320,000 compounds or so, about 22,000 (6.9%) were called active. About 27% were inconclusive and are not listed. The call rests on the fitted dose curve; in most records, active means well fitted inhibition curve with a large enough effect; inconclusive means small, poorly fitted or top-dose-only effect, or another doubt; inactive means no such curve, though single readings can be large or run the other way. Only a selection was taken, and actives are over-represented in it overall.
# Test: Primary qHTS for delayed death inhibitors of the malarial parasite plastid, 96 hour incubation
# Conditions: P. falciparum luciferase reporter growth; series mostly up to 28.7 µM; activity change, negative = inhibition: at the top concentration
# Summary of the method: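 Delayed-death screen, second-generation endpoint: infected erythrocytes, 2% hematocrit, 0.05% parasitemia final; 96 hours at 37 C, 5% CO2; luciferase detection reagent; luminescence decrease equals reduced growth.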
# On the % scale 0 is the no-effect control and ±100 the full control effect; potency means the concentration at half of the fitted maximal effect.
Compound,"activity change, negative = inhibition",Potency
O=C(CCNC(=O)c1ccc(Br)cc1)Nc1cccc(S(=O)(=O)N2CCCCC2)c1,5.81% (inactive),–
CC(=O)N1CC(=O)N(CC(=O)Nc2ccc(Br)cc2)C1=S,71.4% (inactive),–
O=S(=O)(Nc1ccc2nc(N3CCOCC3)sc2c1)c1ccccc1,126% (inactive),–
Cc1ccccc1N1CC(C(=O)Nc2ccc3c(c2)OCO3)CC1=O (stereo unspecified),11.6% (inactive),–
CCC(CC)C(=O)Nc1c2c(nn1-c1ccc(C)cc1)CS(=O)(=O)C2,-17.7% (inactive),–
O=C(Oc1ccc(F)cc1)N1CCOCC1,56.1% (inactive),–
COC(=O)C1CCN(C(=O)c2ccc3oc(Cc4ccc(Cl)cc4)nc3c2)CC1,1.63% (inactive),–
O=C(NCCCN1CCOCC1)c1cnn2c(-c3ccccc3)cc(-c3ccccc3)nc12,–,9.28 µM (active)
COc1ccc(NC(=S)N2CCC(NC(=O)c3cccc(F)c3)CC2)cc1,23.6% (inactive),–
COc1cccc(CC(=O)Nc2nc(-c3ccc(OC)c(OC)c3)cs2)c1,-22.7% (inactive),–
COc1ccc(C2CC(c3cccs3)=NN2C(=O)COC(=O)c2cc3ccccc3cc2O)cc1OC (stereo unspecified),0% (inactive),–
CSc1ncccc1C(=O)Nc1ccc(C)cn1,43.7% (inactive),–
CC1CCN(C(=O)c2cc3nc(C4CC4)cc(C(F)(F)F)n3n2)CC1,9.96% (inactive),–
COCCN1CCn2c(nc3cc(NS(C)(=O)=O)ccc32)C1,46.5% (inactive),–
COc1ccc(OCCCC(=O)OC(C)C(=O)Nc2ccccc2[N+](=O)[O-])cc1 (stereo unspecified),30.3% (inactive),–
O=C(COc1ccc2c(c1)CCC2)N1CCN(c2ccc(F)cc2)CC1,-14.1% (inactive),–
COc1ccc2[nH]c(C(=O)N/N=C/c3cc(OC)c(OC)c(OC)c3)cc2c1,–,5.86 µM (active)
O=C(Nc1ccc(S(=O)(=O)Nc2nccs2)cc1)c1cccc(S(=O)(=O)N2CCOCC2)c1,–,11.7 µM (active)
COC(=O)c1cccc(N2C(=O)C3C4C=CC(CC4)C3C2=O)c1 (stereo unspecified),16.2% (inactive),–
CC(C)C[C@H](NC(=O)C1CC(=O)N(c2ccc3c(c2)OCCO3)C1)C(=O)NC1CCCC1 (stereo partly specified),-33.8% (inactive),–
CCCCNC(=O)CCn1c(=O)c2ccccc2n(Cc2cc(C)ccc2C)c1=O,45.8% (inactive),–
O=c1cc(CN2CCN(S(=O)(=O)/C=C/c3ccccc3)CC2)c2ccc(O)cc2o1,–,11.7 µM (active)
Cc1ccc(C(=O)NCC(=O)OCC(=O)Nc2cccc(S(=O)(=O)N3CCCC3)c2)cc1C,32.5% (inactive),–
Cc1ccccc1OCC(=O)Nc1nnc(S(=O)(=O)N2CCCC2)s1,40.6% (inactive),–
Cc1sc2nc(CSCC(=O)NC3CCCCC3)[nH]c(=O)c2c1C,-4.04% (inactive),–
COc1ccc(CCNC2=CC(=O)CC(C)(C)C2)cc1,0% (inactive),–

Compound,"activity change, negative = inhibition",Potency
COc1cc(NS(=O)(=O)c2ccc(NC(=S)NC(=O)c3ccc(Br)cc3)cc2)ncn1,-0.194% (inactive),–
O=C(NCc1cccnc1)c1ccccc1NC(=O)c1c(F)cccc1F,1.54% (inactive),–
O=C(COC(=O)c1ccccc1)c1ccc2c(c1)OCCO2,123% (inactive),–
COc1cccc(N2CC(C(=O)NCc3n[nH]c(=O)c4ccccc34)CC2=O)c1 (stereo unspecified),0.0788% (inactive),–
CCCN1C(=O)C(Cc2nc3ccccc3c(=O)n2-c2ccccc2)c2cc(C)ccc21 (stereo unspecified),–,6.57 µM (active)
CCn1cc(C(=O)N2CCN(Cc3ccc4c(c3)OCO4)CC2)c2cc(OC)c(OC)cc2c1=O,15.9% (inactive),–
COc1ccc(Nc2ncnc3sc(-c4ccccc4)cc23)c(OC)c1,0% (inactive),–
CCCCOc1ccc(CON(C(C)=O)C(C)=O)cc1Cl,5.53% (inactive),–
Cn1c(CC(=O)Nc2ccc(F)cc2)nnc1SCC(=O)NC1CCCCC1,-8.17% (inactive),–
CC1C(=O)N(Cc2ccccc2)c2ccccc2N1C(=O)c1ccccc1 (stereo unspecified),34.9% (inactive),–
CCC(=O)c1ccc(OC(=O)/C=C/c2cc(OC)c(OC)c(OC)c2)cc1,24.6% (inactive),–
COc1ccc(-c2nnc3n2CCCCC3)cc1,32.2% (inactive),–
CCCn1nnnc1NCc1ccc(CC)cc1,-6.67% (inactive),–
CC(Sc1nnc(-c2cccs2)n1C1CC1)C(=O)NCC1CCCO1 (stereo unspecified),24.7% (inactive),–
CN(C)CCCSc1ccccc1NC(=O)/C=C/c1ccccc1,–,12 µM (active)
O=C(NCCS(=O)(=O)c1ccc(Br)cc1)c1ccccc1Cl,25.8% (inactive),–
Cc1cccc(Nc2nc3c(S(=O)(=O)c4ccccc4)nnn3c3ccccc23)c1C,–,0.465 µM (active)
CCOc1ncccc1C(=O)Nc1ccc(S(=O)(=O)Nc2nc(C)cc(C)n2)cc1,24.2% (inactive),–
CC(=O)c1ccc(S(=O)(=O)N2CCN(C(=O)/C=C/c3ccc4ccccc4n3)CC2)cc1,–,5.22 µM (active)
COc1ccc(C2/C(=C(/O)c3ccccc3)C(=O)C(=O)N2c2ncccn2)cc1OC (stereo unspecified),1.16% (inactive),–
CCOc1cc(C(=O)O)ccc1OCCOc1ccccc1,10.2% (inactive),–
CC(=C/c1ccccc1)/C=N/NC(=O)c1cc(C)oc1C,–,9.28 µM (active)
CC1CN(C(=S)Nc2ccc(S(N)(=O)=O)cc2)CC(C)O1 (stereo unspecified),3.43% (inactive),–
CCOC(=O)Nc1ccc(NC(=O)OCC)cc1,41.7% (inactive),–
CCCCN1C(=O)/C(=C/C=C2/C=Cc3ccccc3N2CC)SC1=S,–,0.117 µM (active)
Cc1cccc(N(Cc2ccccc2)C(=O)c2cc(S(=O)(=O)N3CCOCC3)ccc2F)c1,–,11.7 µM (active)

Compound,"activity change, negative = inhibition",Potency
CC1CN(C(=S)Nc2cccc(F)c2)CC(C)O1 (stereo unspecified),-26.1% (inactive),–
COC(=O)c1ccc(S(=O)(=O)N(CCO)Cc2ccccc2)n1C,4.12% (inactive),–
COc1ccc(CCNS(=O)(=O)c2cc3c(cc2C)NC(=O)CO3)cc1OC,109% (inactive),–
CCOCC(=O)Nc1sc2c(c1C(=O)OCC)CCCC2,50% (inactive),–
COC(=O)c1cc2c(N)c(C(=O)c3ccc(Cl)cc3)sc2nc1C(OC)OC,-24.3% (inactive),–
CC(NC(=O)C1CCCN(S(=O)(=O)c2ccc(-n3cnnn3)cc2)C1)c1ccc(F)cc1 (stereo unspecified),-24.7% (inactive),–
Cc1cccc(NC(=O)C(C)N2C(=O)C3C4CC(C(Br)C4Br)C3C2=O)c1 (stereo unspecified),104% (inactive),–
Cc1ccc2c(C)c(C(=O)N(C)Cc3ccncn3)oc2c1C,74.4% (inactive),–
Cc1cccc[n+]1CC(=O)c1ccccc1,33.3% (inactive),–
Cc1nc2sc3c(c2c(=O)n1NC(=O)CCl)CCCC3,-26.3% (inactive),–
Cn1c(=NC(=O)CSCC(=O)N2CCCCC2)sc2ccccc21,34.9% (inactive),–
CN(C(=O)c1ccccc1)c1nccnc1C#N,-10% (inactive),–
FC(F)(F)c1ccnc(Oc2ccc(C3=NCCS3)cc2)c1,335% (inactive),–
Cc1cccc(N(Cc2ccccc2)C(=O)c2ccccc2F)c1,-24.8% (inactive),–
COc1ccc(-n2nc(C(=O)NCC(=O)N3CCCCCC3)c3ccccc3c2=O)cc1Cl,–,2.33 µM (active)
CN(C(=O)c1cccc(OC2CCN(S(=O)(=O)N(C)C)CC2)c1)C1CCOC1 (stereo unspecified),25.5% (inactive),–
C#CCOCCOCCOCCNc1nc(N2CCN(C(=O)[C@H](CCC(=O)O)n3cc(C(N)CO)nn3)CC2)nc(N2CCN(C(=O)[C@H](CCCCN)n3cc(C(N)[C@H](C)CC)nn3)CC2)n1 (stereo partly specified),34.7% (inactive),–
O=C(COc1ccc(S(=O)(=O)N2CCCCC2)cc1)NCc1ccccn1,30.6% (inactive),–
CC(C)(C)NC(=O)C(c1ccco1)N(Cc1ccc2c(c1)OCO2)C(=O)Cn1nnc2ccccc21 (stereo unspecified),–,14.7 µM (active)
N#Cc1ccsc1NC(=O)CN1CCN(S(=O)(=O)c2cc(Cl)ccc2Cl)CC1,–,4.15 µM (active)
NC(=O)C1CC(=O)N(c2ccc(OCC(=O)NCc3ccccc3)cc2)C1 (stereo unspecified),16.4% (inactive),–
Cc1cc(C)c2nc(N(CCN(C)C)C(=O)/C=C/c3cccs3)sc2c1,–,6.57 µM (active)
CCOC(=O)CSc1ncc(-c2cccc(Cl)c2)cn1,51.5% (inactive),–
Oc1c(Cl)cc(Cl)cc1/C=N/c1ncn[nH]1,13.7% (inactive),–
CCCc1ccc(OCCNC(=O)c2ccccc2Br)cc1,-8.4% (inactive),–
COc1ccccc1C(=O)Nc1ccc(OCC(=O)N2CCCCC2)cc1,-28.2% (inactive),–

Compound,"activity change, negative = inhibition",Potency
COc1cccc(C(=O)NC(=O)Nc2nc(C)cc(C(F)(F)F)n2)c1,43.9% (inactive),–
CCN(CC(=O)Nc1ccccc1C(=O)NC1CC1)Cc1cccs1,11.3% (inactive),–
Cc1ccccc1CC1(CO)CCCN(Cc2ccc3c(c2)OCCO3)C1 (stereo unspecified),–,14.7 µM (active)
CCCCC(CCC(=O)Nc1ccc(C(=O)OCC)cc1)C(=O)O (stereo unspecified),-4.38% (inactive),–
CC1=CC(C)(C)N(C(=O)CSc2nnc(-c3ccccc3)o2)c2ccc(C)cc21,–,13.1 µM (active)
Cc1ccc(-c2nc(C#N)c(NCCCn3ccnc3)o2)cc1,237% (inactive),–
CCN1C(=O)/C(=C2/Sc3ccccc3N2CCCS(=O)(=O)O)SC1=S,61.5% (inactive),–
CC(C)[C@@H]1COC(c2cccc(C3=N[C@H](C(C)C)CO3)c2)=N1,9.17% (inactive),–
CN(C)[C@@H]1C(=O)C(C(N)=O)=C(O)[C@@]2(O)C(=O)C3=C(O)c4c(O)ccc(Cl)c4[C@@H](O)[C@H]3C[C@@H]12,–,0.37 µM (active)
COC(=O)CSc1nnc(NC(=O)CCc2ccccc2)s1,12.1% (inactive),–
O=C(CN1C(=O)c2cccc3cccc1c23)Nc1ccccc1,6.14% (inactive),–
COCCCNC(=O)CNC(=O)c1nn(-c2ccc(OC)cc2)c(=O)c2ccccc12,5.51% (inactive),–
CCn1cnc2scc(-c3ccc(C)c(C)c3)c2c1=O,42% (inactive),–
Cc1cc(NS(=O)(=O)c2ccc(NC(=O)c3cccnc3)cc2)nc(C)n1,20.1% (inactive),–
COC(=O)c1cc(OCC(=O)NC2CCCc3ccccc32)cc(C(=O)OC)c1 (stereo unspecified),4.97% (inactive),–
Cc1ccc(NC(=O)Nc2cc(-c3ccccc3)nn2C)cc1Cl,22.7% (inactive),–
CC(C)(CNC(=O)Cc1ccc(Cl)cc1Cl)N1CCOCC1,4.76% (inactive),–
COc1ccc(CCN(C(=O)COc2ccccc2)c2nc(-c3ccccc3)cs2)cc1OC,–,11.7 µM (active)
CC(=O)Nc1ccc(S(=O)(=O)N2CCN(S(=O)(=O)c3cccs3)CC2)cc1,-14.8% (inactive),–
Cc1cccc(N2C(=O)N3[C@H](c4ccc(F)cc4)[C@@H]4C(=O)N(C5CCCCC5)C(=O)[C@@H]4[C@]3(Cc3ccccc3)C2=O)c1,–,13.1 µM (active)
CS(=O)(=O)c1ccccc1C(=O)Nc1ccc2sccc2c1,35.9% (inactive),–
O=C(COC(=O)c1ccc(F)cc1)NCCCc1ccccc1,36.7% (inactive),–
O=C(NCCc1ccc(F)cc1)c1ccc2nccnc2c1,351% (inactive),–
